# Assay results reported in the supplement of paper PMC8728848.
# This excerpt belongs to a sample that is enriched for the strongest signals.
# How the values were obtained:
# Experiment in all cases: glycan array binding signal (z-score within array); higher = stronger binding
# Conditions in all cases: glycan notation: IUPAC condensed, linker removed
# [1] = molecular target: Fuc(a1-2)Gal(b1-3)GlcNAc(b1-2)Man(a1-3)[Fuc(a1-2)Gal(b1-3)GlcNAc(b1-2)Man(a1-6)]Man(b1-4)GlcNAc(b1-4)GlcNAc
# In short: (§1)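 Negative Z-scores can be read as non-binding. The Z-score is calculated within each array and then averaged across arrays of one protein sequence at different concentrations or buffers and across linkers. Arrays, 3228 in all, were curated from the Consortium for Functional Glycomics database and kept only where the protein sequence was available.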
# [2] = molecular target: Fuc(a1-2)Gal(b1-3)GlcNAc(b1-3)Gal(b1-4)Glc
# In short: as §1
# [3] = molecular target: Fuc(a1-2)Gal(b1-4)GlcNAc(b1-2)Man(a1-3)[Fuc(a1-2)Gal(b1-4)GlcNAc(b1-2)Man(a1-6)]Man(b1-4)GlcNAc(b1-4)[Fuc(a1-6)]GlcNAc
# In short: as §1
# [4] = molecular target: Fuc(a1-2)Gal(b1-4)GlcNAc(b1-3)[Fuc(a1-2)Gal(b1-4)GlcNAc(b1-6)]GalNAc
# In short: as §1
# [5] = molecular target: Fuc(a1-2)[Gal(a1-3)]Gal(b1-4)GlcNAc
# In short: as §1
# [6] = molecular target: Fuc(a1-2)[Gal(a1-3)]Gal(b1-4)GlcNAc(b1-6)GalNAc
# In short: as §1
# [7] = molecular target: Fuc(a1-2)[GalNAc(a1-3)]Gal(b1-3)GlcNAc(b1-3)GalNAc
# In short: as §1
# [8] = molecular target: Fuc(a1-2)[GalNAc(a1-3)]Gal(b1-4)GlcNAc(b1-3)GalNAc
# In short: as §1
# [9] = molecular target: Fuc(a1-3)[Gal(b1-4)]GlcNAc(b1-3)Gal(b1-4)[Fuc(a1-3)]GlcNAc(b1-3)Gal(b1-4)[Fuc(a1-3)]GlcNAc
# In short: as §1
# [10] = molecular target: Fuc(a1-3)[Gal(b1-4)]GlcNAc(b1-6)GalNAc
# In short: as §1
# [11] = molecular target: Fuc(a1-3)[Gal(b1-4)]GlcNAc(b1-6)[Gal(b1-3)GlcNAc(b1-3)]Gal(b1-4)Glc
# In short: as §1
# Fuc(a1-4)GlcNAc = molecular target: Fuc(a1-4)GlcNAc
# In short: as §1
# [12] = molecular target: Gal(a1-3)Gal(b1-3)GlcNAc(b1-2)Man
# In short: as §1
# [13] = molecular target: Gal(a1-3)Gal(b1-4)GlcNAc(b1-6)GalNAc
# In short: as §1
# [14] = molecular target: Gal(b1-3)GalNAc(b1-4)Gal(b1-4)Glc
# In short: as §1
# [15] = molecular target: Gal(b1-3)GlcNAc(b1-3)Gal(b1-4)GlcNAc
# In short: as §1
# [16] = molecular target: Gal(b1-3)GlcNAc(b1-3)Gal(b1-4)GlcNAc(b1-6)[Gal(b1-3)GlcNAc(b1-3)]Gal(b1-4)Glc
# In short: as §1
# [17] = molecular target: Gal(b1-3)GlcNAc(b1-6)[Gal(b1-3)]GalNAc
# In short: as §1
# [18] = molecular target: Gal(b1-3)[Fuc(a1-4)]GlcNAc(b1-2)Man(a1-3)[Gal(b1-3)[Fuc(a1-4)]GlcNAc(b1-2)Man(a1-6)]Man(b1-4)GlcNAc(b1-4)[Fuc(a1-6)]GlcNAc
# In short: as §1
# [19] = molecular target: Gal(b1-3)[Fuc(a1-4)]GlcNAc(b1-3)Gal(b1-4)[Fuc(a1-3)]GlcNAc
# In short: as §1
# [20] = molecular target: Gal(b1-3)[Fuc(a1-4)]GlcNAc(b1-6)GalNAc
# In short: as §1
# [21] = molecular target: Gal(b1-4)GlcNAc(b1-2)Man(a1-3)[Gal(b1-4)GlcNAc(b1-2)Man(a1-6)]Man(b1-4)GlcNAc(b1-4)[Fuc(a1-6)]GlcNAc
# In short: as §1
# [22] = molecular target: Gal(b1-4)GlcNAc(b1-2)[Gal(b1-4)GlcNAc(b1-4)]Man(a1-3)[GlcNAc(b1-4)][Gal(b1-4)GlcNAc(b1-2)[Gal(b1-4)GlcNAc(b1-6)]Man(a1-6)]Man(b1-4)GlcNAc(b1-4)GlcNAc
# In short: as §1
# [23] = molecular target: Gal(b1-4)GlcNAc(b1-3)Gal(b1-4)GlcNAc(b1-3)Gal(b1-4)GlcNAc(b1-2)Man(a1-3)[Gal(b1-4)GlcNAc(b1-3)Gal(b1-4)GlcNAc(b1-3)Gal(b1-4)GlcNAc(b1-2)Man(a1-6)]Man(b1-4)GlcNAc(b1-4)[Fuc(a1-6)]GlcNAc
# In short: as §1
# [24] = molecular target: Gal(b1-4)GlcNAc(b1-3)Gal(b1-4)GlcNAc(b1-3)[Gal(b1-4)GlcNAc(b1-3)Gal(b1-4)GlcNAc(b1-6)]GalNAc
# In short: as §1
# [25] = molecular target: Gal(b1-4)GlcNAc(b1-3)Gal(b1-4)GlcNAc(b1-6)[Gal(b1-3)]GalNAc
# In short: as §1
# Gal3S(b1-3)GalNAc = molecular target: Gal3S(b1-3)GalNAc
# In short: as §1
# Gal3S6S(b1-4)GlcNAc6S = molecular target: Gal3S6S(b1-4)GlcNAc6S
# In short: as §1
# Gal6S(b1-3)GlcNAc = molecular target: Gal6S(b1-3)GlcNAc
# In short: as §1
# Gal6S(b1-4)Glc = molecular target: Gal6S(b1-4)Glc
# In short: as §1
binder,measurement,setting,value
Aap arpt (Staphylococcus epidermidis) (protein) NNEAPQMSSTLQAEEGSNAEAPQSEPTKAEEGGNAEAAQSEPTKAEEGGNAEAPQSEPTKAEEGGNAEAAQSEPTKTEEGSNVKAAQSEPTKAEEGSNAEAPQSEPTKTEEGSNAKAAQSEPTKAEEGGNAEAAQSEPTKTEEGSNAEAPQSEPTKAEEGGYAEAPQSEPTKTEEGGNAEAPNVPTIKA,glycan array binding signal (z-score),[1],1.6
same,glycan array binding signal (z-score),[2],0.811
same,glycan array binding signal (z-score),[3],-0.547
same,glycan array binding signal (z-score),[4],-1.34
same,glycan array binding signal (z-score),[5],0.036
same,glycan array binding signal (z-score),[6],-0.475
same,glycan array binding signal (z-score),[7],-0.103
same,glycan array binding signal (z-score),[8],-0.617
same,glycan array binding signal (z-score),[9],0.278
same,glycan array binding signal (z-score),[10],0.096
same,glycan array binding signal (z-score),[11],-0.249
same,glycan array binding signal (z-score),Fuc(a1-4)GlcNAc,0.688
same,glycan array binding signal (z-score),[12],-0.261
same,glycan array binding signal (z-score),[13],3.25
same,glycan array binding signal (z-score),[14],0.305
same,glycan array binding signal (z-score),[15],-1.2
same,glycan array binding signal (z-score),[16],0.709
same,glycan array binding signal (z-score),[17],0.662
same,glycan array binding signal (z-score),[18],2.23
same,glycan array binding signal (z-score),[19],-1.72
same,glycan array binding signal (z-score),[20],-0.35
same,glycan array binding signal (z-score),[21],0.746
same,glycan array binding signal (z-score),[22],-1.6
same,glycan array binding signal (z-score),[23],2.73
same,glycan array binding signal (z-score),[24],2.68
same,glycan array binding signal (z-score),[25],2.97
same,glycan array binding signal (z-score),Gal3S(b1-3)GalNAc,0.361
same,glycan array binding signal (z-score),Gal3S6S(b1-4)GlcNAc6S,1.02
same,glycan array binding signal (z-score),Gal6S(b1-3)GlcNAc,-1.93
same,glycan array binding signal (z-score),Gal6S(b1-4)Glc,-0.15
